# Results: PubChem BioAssay
# Several values for one entry are separate records, joined by “and”; a condition that tells them apart may be missing. Identical values can stand only once. Activity calls are given as the source filed them.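 How the source made its calls, unless noted: active means inhibition at or above 50% relative to wild type and mutant plate controls; inactive means inhibition below 50%.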
# How the values were obtained:
# [1] = inhibitors of TNFa-induced NFkB p65 translocation, primary screen, imaging, HUVEC, MLSMR starter and 10KST1 sets (AID 438;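 active means inhibition above 20% together with a positive visual image hit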;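 further: compound added about 3h40 before a 20 min TNFalpha stimulation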;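 on inhibition: signal is the nuclear over cytoplasmic p65 intensity ratio per well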); conditions: HUVEC TNFa-induced p65 nuclear translocation; cell count: measured here: nuclei count (cytotoxicity indicator), at 2.08 µM; inhibition: at 2 µM, stronger effect = higher value, 0% TNFa-plus-vehicle, 100% no-TNFa wells
# [2] = reduction of polyQ htt aggregates in cells – imaging, exon1htt(103Q)mCFP cells, high-content imaging, primary screen (AID 483;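 active means visual image review flags a hit and inhibition of aggregation exceeds 20%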;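 further: compound exposure lasted 3 days before fixation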;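 on nuclei count: percent of the per-plate median nuclei count of sample wells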); conditions: exon1htt(103Q)mCFP cell line, aggregate imaging, at 2 µM; inhibition of aggregation: stronger effect = higher value; nuclei count: measured here: cell count, toxicity
# [3] = endothelial E-selectin expression blockers – imaging, HUVEC, immunofluorescence, MLSMR starter and 10KST1 sets, primary screen (AID 487;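 active means visually confirmed hit in the image check and inhibition above 20%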;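 on inhibition: signal is fraction of cell area covered by stained E-selectin grains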;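 on nuclei count: 100% = median nuclei count of all wells on the same plate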); conditions: HUVEC TNFalpha-induced E-selectin immunofluorescence imaging, at 2 µM; inhibition: stronger effect = higher value; nuclei count: measured here: cell number, toxicity
# [4] = target: Voltage-gated potassium channel subunit beta-2 (Rattus norvegicus) (UniProt P62483); assay: inhibitors of rat Kvbeta2 reductase activity – biochemical, NADPH fluorescence, primary screen (AID 622;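 active means fluorescence slope higher than the sample average by over 3 SD, cut at about -0.22 in these data, passing the limit was not always enough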;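 further: slope of raw intensity against log time taken from 70 to 1610 s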); conditions: recombinant KvBeta, 4-cyanobenzaldehyde reduction, at 10 µM, stronger effect = higher value
# [5] = target: Voltage-gated potassium channel subunit beta-2 (Rattus norvegicus) (UniProt P62483); assay: enhancers of rat Kvbeta2 NADPH turnover – biochemical, NADPH fluorescence, primary screen (AID 623;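 active means NADPH fluorescence slope more negative than the mean of all samples by about 3 SD, 99.7% confidence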;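 further: fluorescence intensity change per second fitted from 20 to 320 s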); conditions: Recombinant KvBeta, NADPH fluorescence decrease slope, 10 min; at 10 µM; stronger effect = lower value
# [6] = target: Alpha-2C adrenergic receptor (Homo sapiens) (UniProt P18825); assay: compounds altering alpha2C-coupled GIRK flux – cell-based, HEK293 alpha2C/GIRK1/2, thallium flux, primary screen (AID 624;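 active means fluorescence slope after compound addition differing from the mean of all screened samples at 99.7% confidence, in either direction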;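 further: slope of fluorescence ratio to pre-addition baseline per second over 15 to 24 s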); conditions: thallium flux BTC fluorescence, at 10 µM, actives lie on both sides
# [7] = loss of swimming-algae plug formation – whole organism, Chlamydomonas reinhardtii, WT vs cilia-less mutant, absorbance, 96-well, primary screen (AID 463189); conditions: Chlamydomonas reinhardtii gravitaxis, OD600 absorbance, 2 days; at 10 µM; stronger effect = higher value;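 further: 0% = wild type cc124 cells in DMSO and 100% = ciliumless bld1 mutant cells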
# [8] = blockers of RIG-like receptor reporter activation – cell-based, Sendai virus stimulus, luciferase, 10K MLSCN set, TLR/RLR signaling modifier project, primary screen (AID 602276;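 active means inhibition at or above 50% at 10 µM; inactive means inhibition below 50%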;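 further: firefly luciferase from ISG56 promoter only with Renilla not read in this screen; 0% = Sendai virus plus DMSO and 100% = medium plus DMSO without virus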); conditions: HEK293 RL24 IRF3 luciferase reporter, at 10 µM, stronger effect = higher value
# [9] = TLR3 IRF3 reporter activation blockers – cell-based, poly I:C stimulus, luciferase, 10K MLSCN set, primary screen (AID 602277;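 active means inhibition of the reporter signal at or above 50%; inactive means inhibition below 50%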); conditions: HEK293-TLR3 RL24 IRF3 luciferase reporter, at 10 µM, stronger effect = higher value
# [10] = Primary imaging screen for DUSP6 inhibitors that restore phospho-Erk in transfected HeLa cells, chemical complementation (AID 609;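 active means compounds giving at least 50% inhibition in the cell-based MKP-3 phosphatase rescue imaging test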;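 on inhibition: phospho-Erk level distribution per well compared with pooled transfected vehicle control wells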); conditions: HeLa MKP-3 transfected, phospho-Erk imaging KS statistic, at 10 µM, cells stimulated with TPA for 15 min
# [11] = target: Dual specificity protein phosphatase 6 (Homo sapiens) (UniProt Q16828); assay: as above; conditions: HeLa MKP-3 transfected, phospho-Erk imaging KS statistic; at 10 µM; stronger effect = higher value; cells stimulated with TPA for 15 min
# [12] = inhibitors of larval lipid processing in zebrafish, primary screen, whole organism, PED6 fluorescence, gall bladder and intestine (AID 686;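 active means a full or partial loss of lipid-probe fluorescence in the fish gall bladder, intestine or both, judged by eye; inactive means no fluorescence loss, or compound toxic to the fish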;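 further: larvae 5 to 7 days old with five fish per well; signal comes from phospholipase A2 cleavage of quenched PED6 carried via bile; overnight exposure to compound and PED6 before scoring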); conditions: Zebrafish larvae PED6 lipid processing, fluorescence scoring; screened at 20 µM (by protocol)
# [13] = target: Muscarinic acetylcholine receptor M4 (Homo sapiens) (UniProt P08173); assay: M4-linked GIRK flux change, two-sided – cell-based, HEK293 M4/GIRK, thallium flux, BTC-AM, M4 allosteric agonist project, primary screen (AID 625;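 active means fluorescence slope after compound addition differing from the mean of all tested samples at 99.7% confidence, mostly higher but some lower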;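 further: thallium influx through GIRK channels coupled to M4 in HEK293 cells with BTC-AM dye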); conditions: at 10 µM, actives lie on both sides
# [14] = measured here: cell density z-score
# [15] = measured here: nuclear c-Myc green intensity z-score
# [16] = measured here: nuclear pErk red intensity z-score, stronger effect = higher value
# Chain of Alpha-2C adrenergic receptor (Homo sapiens) (P18825 whole entry, looked up): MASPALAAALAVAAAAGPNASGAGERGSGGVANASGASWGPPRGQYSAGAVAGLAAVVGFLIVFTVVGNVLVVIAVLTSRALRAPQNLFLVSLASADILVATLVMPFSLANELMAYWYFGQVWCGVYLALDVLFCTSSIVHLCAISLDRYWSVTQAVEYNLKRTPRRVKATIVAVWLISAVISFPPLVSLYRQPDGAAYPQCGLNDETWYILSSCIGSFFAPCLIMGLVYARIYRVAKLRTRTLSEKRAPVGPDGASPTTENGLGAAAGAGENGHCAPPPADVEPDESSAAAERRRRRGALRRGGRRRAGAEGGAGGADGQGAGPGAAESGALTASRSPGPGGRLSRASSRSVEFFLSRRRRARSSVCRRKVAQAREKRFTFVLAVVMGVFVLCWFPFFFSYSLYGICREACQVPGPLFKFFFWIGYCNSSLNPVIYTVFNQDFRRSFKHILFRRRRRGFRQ
# Chain of Voltage-gated potassium channel subunit beta-2 (Rattus norvegicus) (P62483 whole entry, looked up): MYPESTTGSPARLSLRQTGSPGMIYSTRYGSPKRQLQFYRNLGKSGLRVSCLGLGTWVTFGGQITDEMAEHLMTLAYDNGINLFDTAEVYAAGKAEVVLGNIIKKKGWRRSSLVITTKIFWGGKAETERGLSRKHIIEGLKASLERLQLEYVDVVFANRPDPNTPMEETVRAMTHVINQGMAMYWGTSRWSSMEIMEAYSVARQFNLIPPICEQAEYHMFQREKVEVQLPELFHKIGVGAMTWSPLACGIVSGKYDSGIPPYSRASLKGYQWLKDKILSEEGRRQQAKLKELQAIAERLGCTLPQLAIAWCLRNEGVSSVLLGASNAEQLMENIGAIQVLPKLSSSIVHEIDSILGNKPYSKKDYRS
# Chain of Dual specificity protein phosphatase 6 (Homo sapiens) (Q16828 whole entry, looked up): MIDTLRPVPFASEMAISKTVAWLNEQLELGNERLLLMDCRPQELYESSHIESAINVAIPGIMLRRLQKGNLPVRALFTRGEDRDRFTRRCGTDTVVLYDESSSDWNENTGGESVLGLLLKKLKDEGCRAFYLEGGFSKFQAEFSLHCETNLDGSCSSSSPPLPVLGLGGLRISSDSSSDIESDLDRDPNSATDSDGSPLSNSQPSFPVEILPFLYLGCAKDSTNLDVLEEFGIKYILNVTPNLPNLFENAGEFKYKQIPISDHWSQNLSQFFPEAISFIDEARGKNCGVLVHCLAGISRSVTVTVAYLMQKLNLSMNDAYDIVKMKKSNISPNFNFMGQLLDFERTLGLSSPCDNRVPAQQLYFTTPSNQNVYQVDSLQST
# Chain of Muscarinic acetylcholine receptor M4 (Homo sapiens) (P08173 whole entry, looked up): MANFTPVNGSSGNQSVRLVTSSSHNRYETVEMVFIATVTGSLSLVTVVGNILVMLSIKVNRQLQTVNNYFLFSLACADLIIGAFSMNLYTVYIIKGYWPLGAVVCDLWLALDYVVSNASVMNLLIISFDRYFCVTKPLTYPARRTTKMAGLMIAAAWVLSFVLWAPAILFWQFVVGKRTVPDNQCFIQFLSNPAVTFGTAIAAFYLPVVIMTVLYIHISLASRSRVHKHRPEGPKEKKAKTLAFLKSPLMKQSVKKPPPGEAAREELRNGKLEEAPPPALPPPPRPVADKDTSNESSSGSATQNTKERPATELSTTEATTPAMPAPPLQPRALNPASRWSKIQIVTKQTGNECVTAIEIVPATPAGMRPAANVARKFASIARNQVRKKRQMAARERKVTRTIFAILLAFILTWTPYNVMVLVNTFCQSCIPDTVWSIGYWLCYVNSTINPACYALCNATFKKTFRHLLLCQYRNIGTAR
Structure (SMILES),cell count [1],inhibition [1],inhibition of aggregation [2],nuclei count [2] [%],inhibition [3],nuclei count [3] [%],fluorescence slope [4],NADPH fluorescence slope [5],slope [6],inhibition [7],inhibition [8],inhibition [9],"z-score [10, 14]","z-score [10, 15]","z-score [10, 16]",inhibition [11],outcome [12],fluorescence slope [13]
O=C(c1ccc2c(c1)OCCO2)N1CCCCC1,580,-15% (inactive),-3.4% (inactive),106,-38.6% (inactive),122,-0.406 (inactive),1.1e-06 (inactive),0.00377 (inactive),-4.88% (inactive),8.03% (inactive),18.3% (inactive),–,–,–,–,–,–
CC(C)Oc1ccc2c(=O)c(-c3ccccc3)coc2c1,646,2.7% (inactive),–,–,-33.4% (inactive),124,-0.425 (inactive),-6.4e-05 (inactive),0.00497 (inactive),-9.11% (inactive),-37.9% (inactive),-186% (inactive),-1.12,-0.535,0.614,10.2% (inactive),inactive,–
COc1ccc(CCn2c(=N)c(C#N)cc3c(=O)n4ccccc4nc32)cc1,529,1.4% (inactive),-0.9% (inactive),100,-65.9% (inactive),105,-0.447 (inactive),-1.4e-05 (inactive),–,32.6% (inactive),13.2% (inactive),2.91% (inactive),1.77,-0.331,-0.629,24.3% (inactive),inactive,0.00759 (inactive)
CN1CCN(C2=Nc3ccccc3Oc3ccc(Cl)cc32)CC1,536,-3.1% (inactive),-4.5% (inactive),91.8,-3.4% (inactive),105,-0.437 (inactive),-4.1e-05 (inactive),–,27.3% (inactive) and 39.2% (inactive),13.8% (inactive),41.9% (inactive),-0.87,0.672,-0.787,14.6% (inactive),inactive; toxic,–
Cc1oncc1C(=O)Nc1ccc(C(F)(F)F)cc1,554,-5.4% (inactive),–,–,-80% (inactive),111,-0.489 (inactive),-4.6e-05 (inactive),0.00635 (inactive),-2.73% (inactive) and -10% (inactive),-116% (inactive),-197% (inactive),0.779,0.543,0.25,-10.4% (inactive),inactive,–
Cc1ccc(C(=O)/C=C/Nc2cccc(O)c2)cc1,368,-4.7% (inactive),-12% (inactive),106,-0.2% (inactive),115,-0.467 (inactive),-0.000129 (inactive),–,37.3% (inactive),5.62% (inactive),-32.3% (inactive),-0.411,-0.594,0.929,-8.59% (inactive),inactive,0.00389 (inactive)
O=c1cc(NCc2ccccc2)nc2n1CCCS2,572,-1.5% (inactive),-16.3% (inactive),94.5,–,–,-0.506 (inactive),-0.000115 (inactive),0.00575 (inactive),4.05% (inactive),-14.4% (inactive),-33.9% (inactive),-0.588,-0.473,-1.35,-4.7% (inactive),inactive,–
C[C@H](CS)C(=O)N1CCC[C@H]1C(=O)O,555,1.6% (inactive),–,–,-80.8% (inactive),124,-0.485 (inactive),-4e-05 (inactive),0.00488 (inactive),-3.81% (inactive) and 9.89% (inactive),-6.06% (inactive),12.3% (inactive),0.625,-1.55,1.02,12.4% (inactive),–,–
COc1ccccc1OCC(O)COC(N)=O (centres undefined),634,2.6% (inactive),-4.9% (inactive),109,–,–,-0.507 (inactive),-3.9e-05 (inactive),0.00504 (inactive),-8.84% (inactive),9.33% (inactive),35.1% (inactive),-1.14,0.796,1.17,19% (inactive),inactive,–
Cc1cc(C)n(S(=O)(=O)Cc2ccccc2)n1,495,0.8% (inactive),-5.2% (inactive),100,-49.2% (inactive),105,-0.531 (inactive),-1.7e-05 (inactive),0.00447 (inactive),-10% (inactive),15% (inactive),14.8% (inactive),–,–,–,–,inactive,–
CC[C@H](C)C(=O)O[C@H]1C[C@@H](C)C=C2C=C[C@H](C)[C@H](CC[C@@H]3C[C@@H](O)CC(=O)O3)[C@H]21,724,-11.9% (inactive),0.4% (inactive),105,-93.9% (inactive),122,–,–,0.00586 (inactive),14.3% (inactive),-4.78% (inactive),49.1% (inactive),0.18,-1.59,-0.22,21.2% (inactive),inactive,–
